This is an account of results in PubChem BioAssay AID434947 (Broad Institute, 2010).

Among all 2,200 compounds or so, about 15 (0.7%) were called active. What follows is part of a selection rich in actives, with near analogues and random picks from the rest. Values without a mark were called inactive.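 The calls were made as follows: active = fitted half-maximal concentration for loss of luminescence signal no more than a set limit of log units above the top tested concentration; inconclusive = flat fit with 30 to 70% signal loss, or invalid fit; inactive = half-maximal concentration above that set limit.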

A short description of this assay: inhibitors of ADP-Glo detection reagents, dose response, artefact control for GSK3beta inhibitor project, biochemical, luminescence, cell-free, homogeneous (AID 434947).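 Also: kinase-free counter screen of ADP-Glo detection reagents for GSK3beta hits.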 The settings on record: 5 uM ADP.
What is called EC50 is the concentration at which the effect is half-maximal. Turning to `O=C1Nc2cc(C(=O)NCCCN3CCCC3)ccc2S/C1=C/c1ccccc1F`, the EC50 is > 30 µM.
With `CC1(C)CC(=O)C=C(Nc2ccc3c(c2)OCCO3)C1`, the EC50 is > 30 µM.
On to `CC(C)CCSc1nnc(N)s1`, for which the EC50 is > 30 µM.
Turning to `Cn1c(SCC(=O)NC2CCCCC2)nnc1-c1ccccn1`, the EC50 is > 30 µM.
`COCc1c(C(=O)Nc2ccc(Cl)cc2F)oc2ccccc12`: the EC50 was > 30 µM.
Then `Nc1nc(NCCCN2CCOCC2)nc(Nc2ccc(Cl)cc2)c1[N+](=O)[O-]`, with > 30 µM.
In the case of `COc1ccc(-c2cc(C(=O)N3CCN(C(=O)c4ccco4)CC3)[nH]n2)cc1`, the EC50 was > 30 µM.
Consider `Cc1ccc2c(c1)cc1c(=O)n(CC(=O)NCCN3CCCC3)nc(C)n12`, for which the EC50 was > 30 µM.
As for `Cc1cccc(OCc2nnc(SCC(=O)Nc3sc(C)c(C)c3C#N)n2C)c1`, the EC50 is > 30 µM.
With `COc1ccccc1/C=C1\C(=O)Nc2ccccc21` the figure was > 30 µM; with `Nc1nc(NCCO)nc(NCC2CCCO2)c1[N+](=O)[O-]` (stereo not given), > 30 µM.
As for `Cc1ccc(NC(=O)CSCc2ccc(F)cc2)cc1`, the EC50 was > 30 µM.
For `COc1cc(SC)ccc1C(=O)OCC(=O)NCCNC(=O)COC(=O)c1ccc(SC)cc1OC`, the EC50 was > 30 µM.
Consider `CCOC(=O)c1nnn(-c2nonc2N)c1CSc1ccc(C)cc1`, for which the EC50 is > 30 µM.
For `O=c1c2ccccc2cnn1-c1nc2ccccc2[nH]1`, the EC50 was 25.9 µM (active).
With `O=c1c(O[C@@H]2O[C@H](CO)[C@@H](O)[C@H](O)[C@H]2O)c(-c2ccc(O)c(O)c2)oc2cc(O)cc(O)c12` the figure was > 30 µM; with `Cc1ccc(C(=O)O/N=C(\N)c2ccccn2)c(Cl)c1`, 26.6 µM (active); with `CCC(C)Nc1nc(N)c([N+](=O)[O-])c(NCc2ccccc2)n1` (stereo not given), > 30 µM.
With `COc1cc(C(c2nnnn2C(C)(C)C)N2CCN(c3nc4ccccc4s3)CC2)ccc1O` (stereo not given) the figure was > 30 µM; with `CCNC(=S)Nc1ccc2cn[nH]c2c1`, > 30 µM.
